From PubChem BioAssay (Tox21)
Where “and” joins values, the source holds several entries; their conditions need not be identical. Equal entries are not always repeated. Inconclusive results are not listed. Where a call stands in place of a potency, no number is given. Calls of active or inactive are those of the source. Calls follow the shape of the dose curve; as a rule, active = well fitted cell-killing curve with a large enough effect in the repeat runs; inconclusive = weak or mixed curves, or effect the other way; inactive = flat fitted curve, though single readings scatter.

test: qHTS RealTime-Glo MT Cell Viability Assay in HEK293 cells - 32 hour (AID 1224868); conditions: RealTime-Glo luminescence; series mostly up to 76.8 µM; also: nearly all actives have a fitted effect of over 50% in size
Text: National Center for Advancing Translational Sciences [NCATS]
NIH Chemical Genomics Center [NCGC]
U.S. Environmental Protection Agency [EPA]
National Institutes of Environmental Health Sciences [NIEHS]
National Toxicology Program [NTP]
U.S. Food and Drug Administration [FDA]
Measure of cell viability is critical in the cell-base assay. Analysis of cell viability is necessary for the characterization of cell responses to cytotoxic drugs and environmental stress. A RealTime-Glo MT Cell Viability Assay to monitor cell viability in real time of continues cell culture during 40 hours of compound treatment was used to screen Tox21 10K library compounds in Hek293 cells. The RealTime-Glo MT Cell Viability Assay is a nonlytic, homogeneous, bioluminescent method to measure cell viability in real time using a simple, plate-based method. The assay involves adding NanoLuc luciferase and a cell-permeant prosubstrate to cells in culture. Viable cells reduce the proprietary prosubstrate to generate a substrate for NanoLuc luciferase. This substrate diffuses from cells into the surrounding culture medium, where it is rapidly used by the NanoLuc Enzyme to produce a luminescent signal. The signal correlates with the number of viable cells, making the assay well suited for cytotoxicity studies.
Tox21 Assay Protocol Summary:
The mixture of Hek293 cell suspension and reagents were dispensed at 600cells/6 ul/well in 1536-well tissue culture treated black solid bottom plates using a Multidrop dispenser. After the assay plates were incubated at a 37 C/5% CO2 incubator for 5 hours, 23 nL of compounds dissolved in DMSO, positive and negative controls was transferred to the assay plate by a pintool work station. The plates were incubated at 37 C for 40 hours. The luminescence intensity were measured at 0h, 8h, 16h, 24h, 32h and 40h time points using ViewLux plate reader during compound treatment.
Potency is read from the fitted curve at half-maximal effect.

Row | Structure (SMILES) | Potency
1 | O=C(Cl)OCc1ccccc1 | inactive
2 | CN(C)CCc1c[nH]c2cccc(OP(=O)(O)O)c12 | inactive
3 | CCCOc1nn(C(=O)NS(=O)(=O)c2ccccc2C(=O)OC)c(=O)n1C | inactive
4 | CN(C)C(=O)Oc1cc(OC(=O)N(C)C)cc(C(O)CNC(C)(C)C)c1 (stereo not given) | inactive
5 | ClCCN1CCCC1 | inactive
6 | CCc1cc(OC)c(C[C@H](C)N)cc1OC | inactive
7 | CCOC(=O)C(SP(=S)(OC)OC)c1ccccc1 (stereo not given) | inactive
8 | COc1ccccc1OC | inactive
9 | NC(=O)CS(=O)C(c1ccccc1)c1ccccc1 (stereo not given) | inactive
10 | S=C=S | inactive
11 | CCCCCCCC(=O)Cl | inactive
12 | CCOP(=S)(OCC)SCCl | inactive
13 | CCCCOC(C)=O | inactive
14 | C/C(=N\NC(=O)Nc1cc(F)cc(F)c1)c1ncccc1C(=O)O | inactive
15 | CCCCCCC1CCOC1=O (stereo not given) | inactive
16 | CC(C)c1ccc(O)cc1 | inactive
17 | CCC1(c2ccccc2)CCC(=O)NC1=O (stereo not given) | inactive
18 | C[C@H](N)C(=O)c1ccccc1 | inactive
19 | CCNP(=S)(OC)O/C(C)=C/C(=O)OC(C)C (stereo not given) | inactive
20 | CCOc1cc(OP(=S)(OC)OC)nc(CC)n1 | inactive

Row | Structure (SMILES) | Potency
21 | OP(O)c1ccccc1 | inactive
22 | CC1=C2[C@H]3OC(=O)[C@@H](C)[C@@H]3CC[C@@]2(C)C=CC1=O | inactive
23 | COC(=O)c1ccc(CBr)cc1 | inactive
24 | O=C1C2CC=CCC2C(=O)N1SC(Cl)(Cl)Cl (stereo not given) | 43.5 µM (active) and 3.04 µM (active)
25 | O=C(Cl)C(Cl)(Cl)Cl | inactive
26 | CCN[C@H](C)Cc1cccc(C(F)(F)F)c1 | inactive
27 | Cc1ccc2cc(C)ccc2c1 | inactive
28 | CN(C)CCN(C)C | inactive
29 | C/C=C/CC#N | inactive
30 | O=C(O)C(Br)(Br)Br | inactive
31 | CCOC(=O)CC(SP(=S)(OC)OC)C(=O)OCC (stereo not given) | inactive
32 | C[C@H]1CCCC(=O)CCC/C=C/c2cc(O)cc(O)c2C(=O)O1 | 21.1 µM (active)
33 | CCCN1CCC[C@@H]2Cc3[nH]ncc3C[C@H]21 | inactive
34 | CCC(CC)(CNC(=O)CCCO)c1cccc(OC)c1 | inactive
35 | COC[C@@H](NC(C)=O)C(=O)NCc1ccccc1 | inactive
36 | NNCc1ccccc1 | inactive
37 | O=c1[nH]oc2c1CCNC2 | inactive
38 | CC(=NC#N)N(C)Cc1ccc(Cl)nc1 | inactive
39 | N[C@@H]1C[C@H]1c1ccccc1 | inactive
40 | CNC(=O)NC(O)C(Cl)(Cl)Cl (stereo not given) | inactive
